Results filed as inconclusive are left out. Active and inactive are the calls of the source. The calls were made as follows, unless noted: active = hit-call score of the fitted dose curve at least 0.9, where 1 is the maximum; inconclusive = response in the unintended direction; inactive = score below 0.9.
How the values were obtained:
[1] = molecular target: zebrafish Thyroid Hormone Receptor beta (TRb), thrb (gene 30607) (UniProt Q9PVE4); test: ATG_zfTRb_XSP2: Attagene TRANS-FACTORIAL Multi-Species (XSP1) HepG2 Assay for zebrafish Thyroid Hormone Receptor beta (TRb) (AID 2283836)
Method in brief: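 Human liver HepG2, transient MRTU transfection (NR-Gal4 chimeras, GAL4-UAS reporters); 24 h compound exposure; total RNA → oligo(dT) RT → PCR → 6-FAM label → HpaI cut → CE fluorescence. DMSO = negative control/baseline.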

[2] = molecular target: human AKT serine/threonine Kinase 1 (AKT1), AKT1 (gene 207) (UniProt P31749); test: NVS_ENZ_hAKT1: NovaScreen (NVS) Enzymatic Assay for human AKT serine/threonine Kinase 1 (AKT1) (AID 2283138)
Method in brief: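 Recombinant AKT1, specific substrate, cell-free; 1 h; fluorescence intensity/electrophoretic mobility shift. Duplicate single-point 25 uM, then singleton CRC max 50 uM. DMSO = negative control/baseline; signal loss = inhibition.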

[3] = molecular target: human Casein Kinase 1-delta (CK1D), CSNK1D (gene 1453) (UniProt P48730); test: NVS_ENZ_hCK1D: NovaScreen (NVS) Enzymatic Assay for human Casein Kinase 1-delta (CK1D) (AID 2283148)
Method in brief: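 Recombinant human CK1-delta, cell-free; fluorescent substrate with electrophoretic mobility-shift separation of product, read 1 h after dosing. Single 25 uM duplicate screen, then concentration-response up to 50 uM; loss of signal vs DMSO.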

[4] = molecular target: human Colony Stimulating Factor 1 Receptor (CSF1R), CSF1R (gene 1436) (UniProt P07333); test: NVS_ENZ_hCSF1R: NovaScreen (NVS) Enzymatic Assay for human Colony Stimulating Factor 1 Receptor (CSF1R) (AID 2283150)
Method in brief: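 Cell-free recombinant human CSF1R kinase with fluorescent substrate, product separated by electrophoretic mobility shift; read 1 h after dosing. Primary screen at 25 uM in duplicate, actives then in concentration-response up to 50 uM, relative to DMSO.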

[5] = molecular target: human FYN Proto-Oncogene, Src family Tyrosine Kinase (Fyn), FYN (gene 2534) (UniProt P06241); test: NVS_ENZ_hFyn: NovaScreen (NVS) Enzymatic Assay for human FYN Proto-Oncogene, Src family Tyrosine Kinase (Fyn) (AID 2283161)
Method in brief: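 Recombinant enzyme with fluorescent substrate, product separated by electrophoretic mobility shift; read 1 h after dosing. Duplicate 25 uM single-point screen, actives retested in concentration series; loss of signal vs DMSO.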

[6] = molecular target: Tyrosine-protein phosphatase non-receptor type 11 (Homo sapiens) (UniProt Q06124); test: NVS_ENZ_hPTPN11: NovaScreen (NVS) Enzymatic Assay for human Protein Tyrosine Phosphatase Non-receptor Type 11 (PTPN11) (AID 2283202)
Method in brief: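 Recombinant human PTPN11 activity on a fluorescent substrate, with substrate/product separated by electrophoretic mobility shift; read 0.5 h after dosing, loss of signal vs DMSO. Duplicate 25 uM screen, then concentration-response up to 50 uM.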

[7] = molecular target: Tyrosine-protein phosphatase non-receptor type 13 (Homo sapiens) (UniProt Q12923); test: NVS_ENZ_hPTPN13: NovaScreen (NVS) Enzymatic Assay for human Protein Tyrosine Phosphatase Non-receptor Type 13 (PTPN13) (AID 2283205)
Method in brief: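 Cell-free assay of recombinant human PTPN13 with a fluorescent substrate, product separated by electrophoretic mobility shift and read 0.5 h after dosing. Primary screen at 25 uM in duplicate, then concentration-response up to 50 uM. Loss of signal fitted against DMSO.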

[8] = molecular target: human Protein Tyrosine Phosphatase Non-receptor Type 2 (PTPN2), PTPN2 (gene 5771) (UniProt P17706); test: NVS_ENZ_hPTPN2: NovaScreen (NVS) Enzymatic Assay for human Protein Tyrosine Phosphatase Non-receptor Type 2 (PTPN2) (AID 2283207)
Method in brief: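 Cell-free recombinant enzyme with fluorescent substrate, product separated by electrophoretic mobility shift; read 1 h after dosing. Primary screen single concentration (25 uM) in duplicate; actives followed in concentration series; loss of signal versus DMSO.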

[9] = molecular target: human Vascular Endothelial Growth Factor Receptor 2 (VEGFR2), KDR (gene 3791) (UniProt P35968); test: NVS_ENZ_hVEGFR2: NovaScreen (NVS) Enzymatic Assay for human Vascular Endothelial Growth Factor Receptor 2 (VEGFR2) (AID 2283230)
Method in brief: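 Cell-free recombinant VEGFR2 kinase, fluorescent substrate with electrophoretic mobility-shift separation; read 1 h after dosing. Screened at 25 uM in duplicate, hits to concentration-response up to 50 uM; loss-of-signal versus DMSO.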

[10] = molecular target: rat Constitutive Nitric Oxide Synthase (CNOS), Nos1 (gene 24598) (UniProt P29476); test: NVS_ENZ_rCNOS: NovaScreen (NVS) Enzymatic Assay for rat Constitutive Nitric Oxide Synthase (CNOS) (AID 2283236)
Method in brief: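 Enzyme activity in rat brain membrane preparation, read 1 h after dosing by filter-based radiometric scintillation counting. Primary screen in duplicate at 25 uM; actives (e.g., ≥30% inhibition) then run in concentration-response up to 50 uM.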

[11] = test system: Thyroperoxidase (TPO), gene 445522; test: CCTE_Simmons_GUA_TPO: CCTE's Guaiacol Assay for Thyroperoxidase (TPO) Inhibition, Simmons Lab (AID 2283750)
Method in brief: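 Porcine thyroid microsomes (25 ug) in 200mM potassium phosphate, preincubated 30 s at 37C with compound (8 concentrations, 5 nM–87.5 uM) and 35mM guaiacol; 1mM H2O2 starts reaction. Absorbance change at 450nm over first 80 s; loss of signal versus DMSO, three replicates.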

AR (gene 367) = AR (gene 367) (UniProt P10275); test: ACEA_AR_agonist_80hr: ACEA Biosciences xCELLigence Real-Time Cell Analysis on Androgen Receptor Agonism for Proliferation (AID 2283783);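 also: hits increase impedance growth signal above DMSO baseline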
Method in brief: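 Proliferation of 22Rv1 prostate cancer cells tracked by electrical impedance, endpoint taken at 80 hours after dosing. Eight-point 1:4 dilutions from 100 uM maximum final, duplicate; testosterone and MG132 as positive controls, assay media as negative.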

[12] = molecular target: human Matrix Metalloproteinase-2 (MMP2), MMP2 (gene 4313) (UniProt P08253); test: NVS_ENZ_hMMP2: NovaScreen (NVS) Enzymatic Assay for human Matrix Metalloproteinase-2 (MMP2) (AID 2283184)
Method in brief: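 Cell-free recombinant MMP2 activity with a fluorescent substrate, read 1 h after dosing. Primary screen in duplicate at 25 uM; actives then run in concentration series; loss of signal fitted versus DMSO.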

[13] = molecular target: Estrogen receptor (Homo sapiens) (UniProt P03372); test: CCTE_Deisenroth_AIME_384WELL_LUC_Active: CCTE's 384-well Estrogen Receptor Transactivation Assay with AIME metabolic competence (ERTA luciferase; metabolism positive), Deisenroth Lab (AID 2284030)
Method in brief: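 AIME metabolism-positive mode: chemicals 0.002 - 200 uM, 2 h with alginate-bound PB/BNF-induced rat S9 → medium to VM7Luc4E2 ERTA, 24 h → luciferase. Positive fit vs 17beta-estradiol; n=4 typical.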

[14] = molecular target: Estrogen receptor (Homo sapiens) (UniProt P03372); test: CCTE_Deisenroth_AIME_384WELL_LUC_Inactive: CCTE's 384-well Estrogen Receptor Transactivation Assay without AIME metabolic competence (ERTA luciferase; metabolism negative), Deisenroth Lab (AID 2284038);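 also: VM7Luc4E2 breast cells given medium preincubated 2 h with S9-free microspheres; hits raise estrogen receptor luciferase signal so potencies reflect agonists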
Method in brief: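 Metabolism-negative mode: chemicals (10-point, 0.002–200 uM) held 2 h with alginate-water microspheres, then conditioned medium applied to VM7Luc4E2 cells for 24 h. Luciferase induction referenced to 17beta-estradiol.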

[15] = molecular target: Estrogen receptor (Homo sapiens) (UniProt P03372); test: CCTE_Deisenroth_AIME_384WELL_LUC_Shift: CCTE's 384-well Estrogen Receptor Transactivation Assay with AIME metabolic competence data shift (ERTA luciferase; difference in metabolism positive and negative), Deisenroth Lab (AID 2284041; active = hit-call score of the fitted dose curve at least 0.9, where 1 is the maximum; inactive = score below 0.9;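 also: shift is response with S9 minus without S9 so positive means metabolism raised ER signal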)
Method in brief: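 Chemicals (0.002–200 uM, 10 points) pre-incubated 2 h with alginate-encapsulated induced male Sprague Dawley rat liver S9 or S9-free, then medium applied 24 h to VM7Luc4E2 cells; luciferase. Endpoint is per-concentration difference, S9-positive minus negative.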

[16] = NVS_IC_rCaBTZCHL: NovaScreen (NVS) Ion Channel Assay for Calcium Channel, Type L, Benzothiazepine Site (CaBTZCHL) (AID 2283337)
Method in brief: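 Scintillation counting of filter-bound radioligand gave the read-out, with reduced binding versus DMSO scored as activity. Membranes came from rat cortex and were read 1.5 h after compound addition. Chemicals were screened first in duplicate at 25 uM.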

[17] = TAMU_HCS_1.5hr_SingleDonor1434_Cytotoxicity: Cytotoxicity Assessment using High-content Screening (HCS) Fluorescent Imaging for the Texas A&M University (TAMU) 1.5-hr Human Induced Pluripotent Stem Cell (iPSC)-derived Cardiotoxicity Assay (AID 2284234)
Method in brief: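 Human iPSC-derived cardiomyocytes dosed at 0.2, 1, 10, 100 uM final (0.5% DMSO) for 90 min at 37 C. Hoechst 33342-stained nuclei counted by 10x high-content imaging; POD is EC10, a 10% drop in total cell count versus DMSO.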

[18] = ATG_M_06_XSP1: Attagene TRANS-FACTORIAL Multi-Species (XSP1) HepG2 Assay for M06 Transcription Factor (Internal Marker) (AID 2283790)
Method in brief: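 Transfected HepG2 multi-reporter system treated 24 h in the presence of 3 nM 6-alpha-fluorotestosterone. The M06 internal marker transcript was quantified by RT-PCR with capillary electrophoresis as a background control, and gain of signal was scored versus DMSO.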

[19] = ATG_M_61_XSP1: Attagene TRANS-FACTORIAL Multi-Species (XSP1) HepG2 Assay for M61 Transcription Factor (Internal Marker) (AID 2283797)
Method in brief: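 HepG2 cells transiently transfected with multiplexed GAL4-driven reporter units, dosed 24 h with 3 nM 6-alpha-fluorotestosterone present. Reporter mRNA quantified by RT-PCR, 6-FAM labelling, HpaI digestion and capillary electrophoresis; internal-marker background control, gain of signal versus DMSO.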

Sequence of Estrogen receptor (Homo sapiens) (P03372 whole entry, looked up): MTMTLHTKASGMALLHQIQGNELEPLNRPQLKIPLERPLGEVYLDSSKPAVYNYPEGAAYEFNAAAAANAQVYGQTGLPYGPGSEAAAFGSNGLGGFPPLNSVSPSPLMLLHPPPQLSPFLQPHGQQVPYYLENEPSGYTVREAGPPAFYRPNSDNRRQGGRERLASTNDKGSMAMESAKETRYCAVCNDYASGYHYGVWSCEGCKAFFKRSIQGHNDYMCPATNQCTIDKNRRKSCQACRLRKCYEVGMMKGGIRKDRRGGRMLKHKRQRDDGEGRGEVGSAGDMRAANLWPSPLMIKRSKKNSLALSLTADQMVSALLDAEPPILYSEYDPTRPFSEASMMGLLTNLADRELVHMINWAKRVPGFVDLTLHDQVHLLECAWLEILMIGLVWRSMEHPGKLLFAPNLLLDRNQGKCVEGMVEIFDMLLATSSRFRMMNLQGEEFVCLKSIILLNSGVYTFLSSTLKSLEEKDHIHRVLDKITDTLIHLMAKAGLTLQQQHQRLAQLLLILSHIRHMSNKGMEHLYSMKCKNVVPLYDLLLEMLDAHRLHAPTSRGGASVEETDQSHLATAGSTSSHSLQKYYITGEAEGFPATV
Sequence of Tyrosine-protein phosphatase non-receptor type 13 (Homo sapiens) (Q12923 whole entry, looked up): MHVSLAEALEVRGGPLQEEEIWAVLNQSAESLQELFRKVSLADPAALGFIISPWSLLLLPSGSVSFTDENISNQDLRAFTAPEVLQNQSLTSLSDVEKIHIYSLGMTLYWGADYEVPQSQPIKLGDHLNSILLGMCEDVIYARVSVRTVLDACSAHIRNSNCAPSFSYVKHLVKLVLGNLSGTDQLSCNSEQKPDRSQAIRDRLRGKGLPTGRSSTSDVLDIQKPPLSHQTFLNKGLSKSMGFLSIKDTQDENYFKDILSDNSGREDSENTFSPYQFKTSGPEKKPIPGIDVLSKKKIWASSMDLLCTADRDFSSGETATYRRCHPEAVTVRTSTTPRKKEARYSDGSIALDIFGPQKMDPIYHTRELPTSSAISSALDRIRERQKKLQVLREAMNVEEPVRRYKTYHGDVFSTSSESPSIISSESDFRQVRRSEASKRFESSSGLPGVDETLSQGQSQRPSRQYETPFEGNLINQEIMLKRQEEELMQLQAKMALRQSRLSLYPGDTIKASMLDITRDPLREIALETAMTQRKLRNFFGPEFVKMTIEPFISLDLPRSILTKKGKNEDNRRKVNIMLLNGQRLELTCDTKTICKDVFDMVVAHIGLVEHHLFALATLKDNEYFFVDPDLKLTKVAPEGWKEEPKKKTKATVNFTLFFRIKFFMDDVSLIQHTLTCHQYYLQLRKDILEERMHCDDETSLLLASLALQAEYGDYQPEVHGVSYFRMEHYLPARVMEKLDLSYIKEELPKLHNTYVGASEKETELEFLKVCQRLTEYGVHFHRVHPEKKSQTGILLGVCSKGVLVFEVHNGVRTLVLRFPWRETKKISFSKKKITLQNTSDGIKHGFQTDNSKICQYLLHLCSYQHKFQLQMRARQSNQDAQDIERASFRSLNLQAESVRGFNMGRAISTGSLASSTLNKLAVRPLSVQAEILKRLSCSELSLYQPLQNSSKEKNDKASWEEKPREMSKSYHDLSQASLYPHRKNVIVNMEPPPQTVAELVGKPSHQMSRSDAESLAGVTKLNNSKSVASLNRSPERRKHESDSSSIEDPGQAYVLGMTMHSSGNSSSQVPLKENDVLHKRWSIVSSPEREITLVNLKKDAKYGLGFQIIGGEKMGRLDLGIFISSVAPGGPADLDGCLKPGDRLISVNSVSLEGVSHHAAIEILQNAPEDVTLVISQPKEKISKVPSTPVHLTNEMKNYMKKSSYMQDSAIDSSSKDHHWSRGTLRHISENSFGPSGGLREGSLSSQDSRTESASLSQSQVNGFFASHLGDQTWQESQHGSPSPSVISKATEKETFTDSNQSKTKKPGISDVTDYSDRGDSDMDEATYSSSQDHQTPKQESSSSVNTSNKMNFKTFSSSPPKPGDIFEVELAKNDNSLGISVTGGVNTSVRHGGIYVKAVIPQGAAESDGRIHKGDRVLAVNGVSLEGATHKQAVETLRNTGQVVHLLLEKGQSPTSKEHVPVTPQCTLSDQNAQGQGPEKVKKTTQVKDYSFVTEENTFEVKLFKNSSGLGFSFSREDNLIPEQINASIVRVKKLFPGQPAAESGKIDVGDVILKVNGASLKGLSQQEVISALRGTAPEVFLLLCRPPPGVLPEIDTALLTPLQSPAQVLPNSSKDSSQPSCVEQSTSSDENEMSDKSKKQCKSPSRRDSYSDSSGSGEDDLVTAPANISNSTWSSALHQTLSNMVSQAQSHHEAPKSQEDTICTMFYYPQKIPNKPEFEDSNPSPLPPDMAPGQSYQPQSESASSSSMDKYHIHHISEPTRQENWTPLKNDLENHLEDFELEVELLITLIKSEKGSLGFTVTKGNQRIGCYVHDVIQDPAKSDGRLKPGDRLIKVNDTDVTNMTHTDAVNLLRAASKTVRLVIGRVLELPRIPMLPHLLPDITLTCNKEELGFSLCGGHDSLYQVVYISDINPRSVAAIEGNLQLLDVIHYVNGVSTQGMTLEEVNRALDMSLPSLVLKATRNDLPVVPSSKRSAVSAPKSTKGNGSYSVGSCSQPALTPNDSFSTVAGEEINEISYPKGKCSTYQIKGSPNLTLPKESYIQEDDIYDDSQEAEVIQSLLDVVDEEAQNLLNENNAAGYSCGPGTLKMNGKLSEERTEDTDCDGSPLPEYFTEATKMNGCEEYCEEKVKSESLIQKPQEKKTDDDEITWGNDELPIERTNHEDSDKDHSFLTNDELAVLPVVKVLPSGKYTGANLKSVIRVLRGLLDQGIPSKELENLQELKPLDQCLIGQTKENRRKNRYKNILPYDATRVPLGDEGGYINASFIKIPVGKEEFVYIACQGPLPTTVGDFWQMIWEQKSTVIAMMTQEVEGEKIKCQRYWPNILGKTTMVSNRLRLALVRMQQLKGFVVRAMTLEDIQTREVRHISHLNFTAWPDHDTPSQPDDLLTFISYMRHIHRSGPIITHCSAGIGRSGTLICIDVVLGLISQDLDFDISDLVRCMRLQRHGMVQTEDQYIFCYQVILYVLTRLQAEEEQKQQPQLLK
Sequence of human FYN Proto-Oncogene, Src family Tyrosine Kinase (Fyn), FYN (gene 2534) (P06241 whole entry, looked up): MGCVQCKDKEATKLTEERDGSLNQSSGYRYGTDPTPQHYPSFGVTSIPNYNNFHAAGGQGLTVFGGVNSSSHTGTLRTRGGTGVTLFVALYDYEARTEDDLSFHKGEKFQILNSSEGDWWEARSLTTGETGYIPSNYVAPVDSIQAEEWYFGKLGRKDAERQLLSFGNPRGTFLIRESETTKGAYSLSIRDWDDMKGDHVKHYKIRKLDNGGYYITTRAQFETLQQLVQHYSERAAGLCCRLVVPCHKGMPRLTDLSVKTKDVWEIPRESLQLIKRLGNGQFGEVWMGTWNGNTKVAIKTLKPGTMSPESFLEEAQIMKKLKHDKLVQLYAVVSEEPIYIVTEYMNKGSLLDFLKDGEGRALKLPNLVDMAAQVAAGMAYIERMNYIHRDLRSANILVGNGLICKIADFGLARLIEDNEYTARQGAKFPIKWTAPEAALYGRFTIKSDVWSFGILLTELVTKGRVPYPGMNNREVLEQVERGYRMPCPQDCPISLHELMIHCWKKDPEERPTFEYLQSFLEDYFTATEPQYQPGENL
Sequence of rat Constitutive Nitric Oxide Synthase (CNOS), Nos1 (gene 24598) (P29476 whole entry, looked up): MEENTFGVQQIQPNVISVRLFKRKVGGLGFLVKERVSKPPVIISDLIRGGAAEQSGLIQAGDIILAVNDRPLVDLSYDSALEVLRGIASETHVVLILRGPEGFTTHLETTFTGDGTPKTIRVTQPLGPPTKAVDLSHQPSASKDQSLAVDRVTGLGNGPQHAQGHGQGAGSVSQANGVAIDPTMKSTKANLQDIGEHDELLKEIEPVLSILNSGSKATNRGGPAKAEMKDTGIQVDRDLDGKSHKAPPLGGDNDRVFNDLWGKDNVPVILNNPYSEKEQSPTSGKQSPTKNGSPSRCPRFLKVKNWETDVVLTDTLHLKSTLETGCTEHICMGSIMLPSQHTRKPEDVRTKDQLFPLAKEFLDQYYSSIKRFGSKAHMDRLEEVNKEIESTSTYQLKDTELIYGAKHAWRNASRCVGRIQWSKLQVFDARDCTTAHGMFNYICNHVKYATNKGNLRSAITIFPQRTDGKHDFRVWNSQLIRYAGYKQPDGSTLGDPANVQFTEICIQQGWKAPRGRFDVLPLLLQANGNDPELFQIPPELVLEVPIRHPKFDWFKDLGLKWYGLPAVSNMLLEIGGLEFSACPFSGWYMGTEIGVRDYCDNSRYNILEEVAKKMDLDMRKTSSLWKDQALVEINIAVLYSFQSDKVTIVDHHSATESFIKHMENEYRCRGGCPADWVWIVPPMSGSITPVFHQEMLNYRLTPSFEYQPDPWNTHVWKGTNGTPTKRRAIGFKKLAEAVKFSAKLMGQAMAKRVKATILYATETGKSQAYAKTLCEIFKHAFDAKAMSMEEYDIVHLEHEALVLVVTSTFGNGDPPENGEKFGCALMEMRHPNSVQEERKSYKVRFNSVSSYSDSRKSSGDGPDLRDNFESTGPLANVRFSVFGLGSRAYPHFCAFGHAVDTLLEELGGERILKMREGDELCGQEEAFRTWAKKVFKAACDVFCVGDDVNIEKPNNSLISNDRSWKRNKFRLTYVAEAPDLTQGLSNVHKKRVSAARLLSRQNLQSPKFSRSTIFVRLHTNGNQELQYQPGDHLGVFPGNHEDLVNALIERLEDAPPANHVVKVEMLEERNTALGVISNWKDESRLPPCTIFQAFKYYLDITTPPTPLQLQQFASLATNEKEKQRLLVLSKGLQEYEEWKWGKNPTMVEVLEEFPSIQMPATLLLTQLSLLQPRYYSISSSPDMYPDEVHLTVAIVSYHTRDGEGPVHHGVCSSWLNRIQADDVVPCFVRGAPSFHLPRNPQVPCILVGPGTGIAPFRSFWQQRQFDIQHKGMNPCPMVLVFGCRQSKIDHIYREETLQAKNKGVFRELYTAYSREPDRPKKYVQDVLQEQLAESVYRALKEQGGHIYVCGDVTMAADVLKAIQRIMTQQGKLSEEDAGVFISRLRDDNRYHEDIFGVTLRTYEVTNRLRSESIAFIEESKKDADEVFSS

Question: Which outcome [1] does the source give for `CC(C)(c1cc(Cl)c(O)c(Cl)c1)c1cc(Cl)c(O)c(Cl)c1` here?
Answer: inactive

Question: Which results are given for `O=[N+]([O-])c1ccc(Cl)cc1`?
Answer: outcome [2]: inactive; outcome [3]: inactive; outcome [4]: inactive; outcome [5]: inactive; outcome [6]: inactive; outcome [7]: inactive; outcome [8]: inactive; outcome [9]: inactive; outcome [10]: inactive

Question: For `Nc1ccccc1`, which AC50 [11] is on record?
Answer: 9.69 µM (active)

Question: Which outcome (AR (gene 367)) does the source give for `c1ccc2c(c1)CCCC2` here?
Answer: inactive

Question: For `Cc1cc(C)c(C2=C(OC(=O)CC(C)(C)C)C3(CCCC3)OC2=O)c(C)c1`, which outcome [12] is on record?
Answer: inactive

Question: And the outcome [13]?
Answer: inactive

Question: What about the outcome [14] of the same compound?
Answer: inactive

Question: And the outcome [15]?
Answer: inactive

Question: With `c1ccc(Nc2ccc3ccccc3c2)cc1` as the compound, how does the outcome [16] read?
Answer: inactive

Question: Which outcome [17] does the source give for `O=C1C=CC(=O)C=C1` here?
Answer: inactive

Question: Which results are given for `CC(=O)c1cc2c(cc1C)C(C)(C)C(C)CC2(C)C` (stereo not given)?
Answer: outcome [18]: inactive; outcome [19]: inactive
